Compound activity from PubChem.
Mcl1 Noxa PPI – Mcl-1/Noxa binding inhibitors, primary screen, biochemical, TR-FRET, 1536-well; inhibition, % at 21.7 µM; AID 1022, 2008; actives 1.5% (n = 220,000); TR-FRET Mcl-1/Noxa peptide binding, 2 h; Induced myeloid leukemia cell differentiation protein Mcl-1 (Homo sapiens), Q07820;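 active = compounds that cut the protein-peptide binding signal by more than 50% relative to plate controls in a single-dose test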;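 note: His-tagged Mcl-1 with rhodamine Noxa BH3 peptide and terbium anti-His antibody; 0% = Mcl-1 plus Noxa peptide wells and 100% = peptide-only wells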
Target sequence (Q07820 whole entry, looked up): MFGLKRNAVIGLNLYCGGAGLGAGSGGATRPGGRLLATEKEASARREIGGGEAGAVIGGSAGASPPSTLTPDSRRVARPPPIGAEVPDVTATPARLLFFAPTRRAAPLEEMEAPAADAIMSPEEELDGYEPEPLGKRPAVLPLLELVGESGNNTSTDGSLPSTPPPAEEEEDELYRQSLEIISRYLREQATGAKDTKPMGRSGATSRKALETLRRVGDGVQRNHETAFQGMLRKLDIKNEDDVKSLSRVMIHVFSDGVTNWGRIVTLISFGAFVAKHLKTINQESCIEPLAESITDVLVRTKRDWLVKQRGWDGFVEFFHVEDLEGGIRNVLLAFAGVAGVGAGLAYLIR
14-3-3 Bad PPI – inhibitors of 14-3-3 zeta/Bad binding, primary screen, biochemical, TR-FRET, bovine 14-3-3 zeta | 14-3-3 protein zeta/delta (Bos taurus), P63103 | inhibition, % at 21.7 µM | actives 0.71% (n = 220,000) | TR-FRET 14-3-3zeta/Dy647-pBad peptide displacement, 1 h;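 active = inhibition above about 70%, limit read from the data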;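 note: 0% = full 14-3-3 plus peptide FRET controls and 100% = background without 14-3-3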
Target sequence (P63103 whole entry, looked up): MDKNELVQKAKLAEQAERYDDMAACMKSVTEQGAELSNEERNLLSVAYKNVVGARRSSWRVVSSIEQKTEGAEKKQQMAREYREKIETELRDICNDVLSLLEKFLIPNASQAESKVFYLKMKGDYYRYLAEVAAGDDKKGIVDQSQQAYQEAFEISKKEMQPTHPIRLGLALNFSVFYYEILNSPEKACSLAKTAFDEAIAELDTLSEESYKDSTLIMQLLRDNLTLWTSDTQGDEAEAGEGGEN
Hck Nef HTS – inhibitors of Nef-activated human Hck kinase, primary screen, biochemical, Z-Lyte FRET, 384-well, Hck-YEEI; actives 0.68% (n = 220,000); Tyrosine-protein kinase HCK (Homo sapiens), P08631; Recombinant Hck-YEEI plus Nef, Z-Lyte FRET kinase assay; inhibition, % at 20 µM;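 active = Hck-Nef kinase inhibition above about 50%, limit read from the data; inactive = inhibition below that limit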;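 note: 0% = DMSO with Hck plus Nef and 100% = Hck alone without Nef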
Pf gametocyte – late stage P. falciparum gametocyte viability inhibitors, primary screen, ATP luminescence, HTS | P. falciparum stage V gametocytes, 24 h | inhibition, % at 10.9 µM | actives 0.065% (n = 150,000) | AID 743093, 2013;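 active = inhibition above the mean plus 3 SD of compounds within the control limits, set per campaign, cut at about 38% in these data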;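 note: 0% = DMSO wells and 100% = medium only without gametocytes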
Mcl1 Bid PPI – Mcl-1/Bid binding inhibitors, primary screen, biochemical, TR-FRET, 1536-well. AID 1021, 2008. TR-FRET Mcl-1/Bid-Dy647 peptide binding. Induced myeloid leukemia cell differentiation protein Mcl-1 (Homo sapiens), Q07820. actives 0.97% (n = 220,000). inhibition, % at 21.7 µM;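 active = compounds that cut the binding signal by more than half at the single screening dose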;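 note: His-tagged Mcl-1 with europium anti-His antibody binding Bid BH3 peptide; 0% = Mcl-1 plus peptide wells and 100% = peptide-only wells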
Mcl-1 Bim block – inhibitors of Bim peptide binding to Mcl-1, primary screen, biochemical, bead-based flow cytometry, multiplex. Induced myeloid leukemia cell differentiation protein Mcl-1 (Homo sapiens), Q07820. Bim peptide-Mcl-1 binding. inhibition, % at 10 µM. actives 0.1% (n = 190,000). AID 1009, 2008; in the data active = inhibition above about 40%;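 note: 0% = no compound tracer wells and 100% = peptide blocker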
Hck Nef conf – retest of Hck:Nef kinase inhibitor hits, confirmation, biochemical, Z-Lyte FRET, 384-well, p-Tyr peptide counterscreen. shares compounds with Hck Nef HTS. Recombinant Hck-YEEI:Nef, Z-Lyte FRET kinase assay. calls only at 10 µM. actives 28% (n = 1,300). AID 463188, 2010;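 active = average inhibition of at least 50%, with Z-scores no higher than 3 in both the phospho-tyrosine peptide and fluorescence counterscreens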
Active calls of the source: *; i = inactive; nt = no result shown; + = active, no number. This is a sample that favours compounds with a hit; in the whole collection about 2.9% have one here.

SMILES	Mcl1 Noxa PPI	14-3-3 Bad PPI	Hck Nef HTS	Pf gametocyte	Mcl1 Bid PPI	Mcl-1 Bim block	Hck Nef conf
O=C(N1CCOCC1)C12CC3CC(C1)CC(c1ccccc1)(C3)C2	-4.7	11.5	1.7	11.1	-19.7	-3.0	nt
COc1ccc(/C=c2\s/c(=C\C(=O)C(C)(C)C)[nH]c2=O)cc1O	57.6*	2.9	70.9*	13.8	-58.5	nt	+
CC(C)(C)c1ccc(C(=O)NNc2ccc(F)cc2F)cc1	3.5	43.6	18.0	27.3	-5.1	nt	nt
CC(=O)Oc1cc(OC(C)=O)c2c(C)cc(=O)oc2c1	28.0	-7.7	36.5	2.9	-8.3	-1.0	nt
COC(=O)c1c(-c2ccccc2Cl)noc1/C=C/N(C)C	-9.1	-4.0	58.8*	6.4	-37.0	0.0	+
CCOc1ccc(CCNC(=O)Cn2c(=O)oc3ccccc32)cc1OCC	4.9	8.0	1.6	nt	-2.0	-2.0	nt
C=CCNC(C(=O)Nc1cccc(OC)c1)c1ccccc1 (centres undefined)	-3.0	-8.0	17.0	10.1	-14.2	1.0	nt
N#C/C(=C(/O)COC(=O)Cc1c[nH]c2ccccc12)c1nc2ccccc2[nH]1	-25.4	-1.4	60.1*	-6.6	-72.3	-2.0	+
Cc1ccc2[nH]c3c(c2c1)CCN1C(=O)OC(C)(C)C31C (centres undefined)	67.9*	-6.2	-11.0	2.0	-18.6	-1.0	nt
COc1cccc(-c2nnc(-c3ccccc3[N+](=O)[O-])o2)c1	-5.7	-0.1	19.2	-11.0	-7.4	nt	nt
O=[N+]([O-])c1ccccc1NC(=S)N/N=C/c1ccc(O)c(O)c1	54.7*	-10.2	86.7*	-27.4	-97.1	0.0	i
CC(=O)NCCNC(=O)c1ccc(-n2c(C)ccc2C)cc1	19.9	-13.6	19.5	16.2	-40.3	1.0	nt
C/C=C(\C)CN1CCN(c2ccccc2)CC1	45.1	73.7*	-19.6	nt	44.7	-2.0	nt
COc1cc(-c2cc(=O)c3c(O)c(OC)c(OC)c(O)c3o2)ccc1O	30.6	9.3	67.3*	nt	-5.6	-4.0	+
COc1ccc(CNC(=O)CCS(=O)(=O)c2cccc3nonc23)cc1	10.6	-7.9	-1.7	nt	-13.4	-1.0	nt
O=C(Nc1nc(-c2ccccc2)cs1)c1cccc([N+](=O)[O-])c1	16.9	-5.0	0.2	10.1	3.8	-3.0	nt
O=[N+]([O-])c1c(Nc2ccccn2)cc(Cl)c2nonc12	56.8*	-1.0	12.4	-9.2	-38.8	nt	nt
O=C(NCCC1=CCCCC1)c1cc(-c2ccccn2)nc2ccccc12	2.5	-4.8	59.9*	3.0	-7.0	0.0	i
CC(Nc1ccc(N2CCOCC2)cc1)C(=O)N1c2ccccc2CC1C (centres undefined)	18.0	84.3*	-30.4	22.3	-53.5	nt	nt
Cc1ccn2cc(CNS(=O)(=O)c3ccc4c(c3)OCCO4)nc2c1	10.1	-5.3	0.9	nt	-29.6	-3.0	nt
Cc1cccc(CN(C)CCc2ccccn2)c1	27.3	44.8	0.0	nt	30.6	-1.0	nt
Cc1ccc(-n2cccc2/C=C2\C(=N)N3N=C(c4ccco4)SC3=NC2=O)cc1	94.1*	74.2*	69.9*	nt	79.4*	-3.0	+
Cc1ccc(/C=C2/SC(=O)NC2=S)o1	77.1*	5.6	40.0	nt	-55.1	0.0	nt
N#Cc1ccc(CSc2nnc(NC(=O)c3ccc4ncsc4c3)s2)cc1	-97.5	86.1*	68.2*	3.3	-81.8	-6.0	i
N#Cc1ccc(Oc2nc(C#N)cc(-c3ccccc3)n2)cc1	13.6	-2.2	6.0	3.5	-8.8	-1.0	nt
SMILES	Mcl1 Noxa PPI	14-3-3 Bad PPI	Hck Nef HTS	Pf gametocyte	Mcl1 Bid PPI	Mcl-1 Bim block	Hck Nef conf
Cc1cc(C(=O)COC(=O)c2cc(O)c3ccccc3c2O)c(C)n1CC1CCCO1 (centres undefined)	98.8*	72.6*	92.8*	nt	36.6	0.0	i
CCOC(=O)C1=C(COc2ccccc2)NC(=O)NC1c1ccc2ccccc2c1 (centres undefined)	nt	nt	nt	28.4	nt	nt	nt
COc1ccc2c(c1)CCCC21NC(=O)NC1=O (centres undefined)	4.1	-2.8	1.0	nt	-16.7	1.0	nt
O=c1[nH]c(=S)[nH]c(O)c1N=Nc1ccc(-c2ccccc2)cc1[N+](=O)[O-]	91.9*	-6.3	68.4*	nt	-41.2	-1.0	i
CCOC(=O)C1CCCN(c2c(N3CCN(C)CC3)c(=O)c2=O)C1 (centres undefined)	-23.9	6.1	1.4	nt	-21.2	0.0	nt
O=C1/C(=C/C=C/c2ccco2)SC(=S)N1NS(=O)(=O)c1ccccc1	111.5*	88.8*	101.9*	7.9	74.5*	nt	+
O=C(COC(=O)[C@H](Cc1c[nH]c2ccccc12)NC(=O)c1cccs1)NCc1ccccc1	2.0	5.3	4.3	-3.8	-7.4	0.0	nt
CCc1nc(SCC(=O)Nc2ccc3c(c2)OCCO3)c2oc3ccccc3c2n1	-84.9	23.1	88.3*	-13.5	45.9	-2.0	i
CCOC(=O)c1sc(N2N=C(C)C(N=Nc3cccc(C)c3)C2=O)nc1C (centres undefined)	34.9	97.4*	99.9*	-27.2	86.5*	nt	+
COc1ccc(-c2csc(/C(C#N)=C\c3ccc(OC)c([N+](=O)[O-])c3)n2)cc1	13.2	-4.7	-0.6	15.2	-6.3	-5.0	nt
Cc1cccc2sc(NC(=O)[C@H](C)N3C(=O)C4CC=CCC4C3=O)nc12 (some centres undefined)	25.4	14.2	-10.5	-4.1	40.9	nt	nt
COc1ccc(C2=NN(C(=O)c3ccco3)C(c3cc4ccccc4nc3Cl)C2)cc1 (centres undefined)	11.8	39.1	50.9*	nt	3.0	nt	i
Cc1ccc(S(=O)(=O)CC(N)=O)cc1	-5.7	1.1	-16.7	15.4	0.9	-2.0	nt
Clc1ccc(/C=N/Nc2ncnc3nc[nH]c23)cc1	25.2	3.2	84.1*	5.0	11.3	nt	+
C=CCc1cccc(C=Nc2cccn3cc(-c4ccccc4)nc23)c1O	30.7	-15.6	17.7	11.2	-27.1	0.0	nt
CCN(CC)CCCNCC(=O)Nc1ccc(OC)c(Cl)c1	18.1	38.4	-11.3	nt	34.2	nt	nt
COc1ccc(C(NC(=O)c2ccc(F)cc2)c2ccccc2)cc1 (centres undefined)	-0.7	6.3	1.4	-1.3	0.7	-3.0	nt
Cc1ccc(N2C(=O)CC(Cn3nc(C)cc3C)C2=O)cc1 (centres undefined)	10.6	nt	0.6	nt	91.1*	0.0	nt
